Molecules are shown by their SMILES. The panel holds about 83,000 compounds, 20% with a hit somewhere; the sample as a whole holds those more often.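 Percent growth is the endpoint: 0 to 100 indicates growth inhibition (40 means 60% inhibition), 0 means no net growth, and negative values indicate cell death.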 Values without a mark were called inactive. Active and inactive are the calls of the source. How the source made its calls: active means growth percent below 10; inactive means the rest.

Common to all, as to assay: NCI-60 one-dose screen, 48 h (100 = growth as untreated, 0 = no growth, -100 = all killed)
What all share (settings): 10 µM unless noted

In assay [1] the test system is HT29 colon.
Assay [2] relates to SNB-19 CNS.
For assay [3], the system named is U251 CNS.
For assay [4], the system named is PC-3 prostate.
Assay [5] has as its system SK-MEL-5 melanoma.
The test system of assay [6] is UACC-62 melanoma.
Assay [7] deals with LOX IMVI melanoma.
Assay [8] has as its system SK-MEL-28 melanoma.
Assay [9] concerns SK-MEL-2 melanoma.
The subject of assay [10] is EKVX NSCLC.
Assay [11] concerns SN12C renal.
The subject of assay [12] is UO-31 renal.
For assay [13], the system named is TK-10 renal.
Assay [14] deals with ACHN renal.
Assay [15] concerns CAKI-1 renal.
For assay [16], the system named is CCRF-CEM leukemia.
The test system of assay [17] is MOLT-4 leukemia.
Assay [18] relates to SR leukemia.
The test system of assay [19] is A498 renal.
Assay [20] has as its system SNB-75 CNS.

As to `O=C1C[C@@H]2/C(=C(O)\C=C\c3ccccc3)C(=O)C=C[C@@H]2O1`, the growth in [1] was -53.2% (active); in assay [2], 58.7%; in [3], 1.95% (active); in assay [4], 37.8%; in assay [5] it was 39.7%; in [6] it was -50.7% (active). Besides, the growth in assay [7] was -68% (active); in assay [8], -23.7% (active); in assay [9], -35% (active); in [10], 25.6%; in assay [11], -21.8% (active); in assay [12] it was -85.9% (active). Also, the growth in assay [13] is 3.39% (active); in assay [14], -17.7% (active); in [15], -54% (active); in [16] it was 12.5%; in assay [17], 6.97% (active); in [18], 10.2%.

For the molecule `CCOC(=O)C1C(=O)OC2CCCCC21` (stereo not drawn), the growth in assay [1] is 110%; in [2], 97.6%; in [3] it was 101%; in assay [4], 107%; in [5], 114%; in assay [6] it was 99.8%. Further, the growth in assay [7] was 105%; in assay [8], 109%; in [9], 118%; in [10], 120%; in assay [11], 102%; in [12], 79.6%. For the same molecule, the growth was 122% in assay [13]; 102% in [14]; 96.1% in assay [15]; 106% in assay [16]; 89% in [17]; 88% in [18].

For `Cc1c(C(N)=O)sc2c1C(=O)N(Cc1ccccc1)C1=NN=C(c3ccc(Cl)cc3)CN12`, the growth in assay [1] was 34.9%; in assay [2] it was 52.8%; in [3] it was 29.9%; in [5], 57%; in [6] it was 25.4%; in assay [7], 17.2%. Moreover, the growth was 72.8% in assay [8]; 66.8% in [9]; 62.7% in assay [10]; 61.5% in [11]; 26.3% in assay [12]; 59.4% in assay [13]. Further, the growth in assay [14] was 21.9%; in assay [15] it was 18.6%; in assay [19] it was 105%.

`CC(C)(C)c1ccc(C(O)CCCN2CCC(C(O)(c3ccccc3)c3ccccc3)CC2)cc1` (stereo not drawn): the growth in [1] was -92.7% (active); in [2], 4.49% (active); in [3] it was -85.4% (active); in assay [4], -4.17% (active); in assay [6], -98.1% (active); in assay [7] it was -93.9% (active). The growth in assay [10] was 28.3%; in assay [11], 4.51% (active); in assay [12] it was -80.9% (active); in assay [13] it was -81.7% (active); in assay [14], -88.2% (active); in assay [15], 1.36% (active). Moreover, the growth in [19] is 50.3%; in [16], -23.6% (active); in [17], -13.2% (active).

Turning to `Cc1cc(Cl)ccc1Nc1nc(C(F)(F)F)ccc1C(=O)NCC(=O)N/N=C/c1c(Cl)cccc1Cl`, the growth in assay [20] is 97.7%; in assay [2], 90.5%; in [3], 67.7%; in assay [4] it was -16.1% (active); in [5], 70.5%; in assay [6], 63%. Moreover, the growth is 56.3% in assay [7]; 85.7% in assay [8]; 98.2% in assay [9]; 48% in assay [10]; 78.3% in assay [11]; 65.9% in [12]. For the same molecule, the growth in assay [13] was 76.8%; in [14], 57.7%; in assay [15], 0.101% (active); in assay [19] it was 83.3%; in assay [16], 19.5%; in assay [17] it was 50.8%. The growth in assay [18] was 42.2%.

`CCN(CC)c1ccc(N=Nc2cc(Cl)ccc2Cl)c(NC(=O)CCC(=O)O)c1`: the growth in [20] is 91.1%; in assay [2], 110%; in assay [3], 94.7%; in [4], 90.1%; in assay [5] it was 103%; in [6] it was 101%. Further, the growth was 99.1% in assay [7]; 120% in [8]; 118% in assay [9]; 79.7% in assay [10]; 91.4% in assay [11]; 60.9% in assay [12]. In addition, the growth in assay [13] is 121%; in assay [14], 88.8%; in [15], 93.4%; in assay [19], 80.1%; in assay [16], 103%; in assay [17], 95.1%. Moreover, in [18], the growth was 98.4%.

For the molecule `COC1=CC(c2ccc[nH]2)=N/C1=C\c1[nH]c(C)c(C(=O)CCC(=O)Oc2ccc3c(c2)CCC2C3CC[C@]3(C)C(=O)CC[C@@H]23)c1C` (stereo partly drawn), the growth in assay [1] was 26.8%; in [2] it was 95.4%; in assay [3], 53%; in [4], 60.6%; in assay [5] it was 78%; in [6], 65%. Also, the growth is 97.3% in [8]; 91.3% in assay [9]; 63.3% in [11]; 52.9% in [12]; 107% in assay [13]; 62.7% in assay [14]. Further, the growth was 60.1% in [15]; 102% in [19]; 32.9% in assay [16]; 25.6% in assay [17]; 10.1% in [18].

For `Cc1c(C(N)=O)sc2c1c(=O)n(Cc1ccccc1)c1nnc(S(=O)(=O)CC(=O)Nc3ccc(Cl)cc3)n21`, the growth in [1] is 21.9%; in [2], 64.9%; in [3], 35.2%; in [4] it was 35%; in assay [5] it was 55.2%; in assay [6] it was 67.4%. The growth is 44.1% in [7]; 33.1% in assay [9]; 43.6% in assay [10]; 56% in assay [11]; 87% in assay [12]; 18% in assay [13]. For the same molecule, the growth is 10.1% in [14], 68.2% in assay [15] and 22.6% in assay [19].

As to `Cc1cc([N+](=O)[O-])c(C)cc1C(=O)O`, the growth in assay [1] was 104%; in assay [2], 101%; in assay [3], 109%; in assay [4] it was 99%; in assay [6], 100%; in assay [7], 103%. The growth in [8] is 110%; in [9] it was 114%; in assay [10], 112%; in [11], 105%; in assay [12], 85.4%; in [13], 105%. Besides, the growth was 99.8% in assay [14]; 97.4% in assay [15]; 96.6% in assay [19]; 104% in assay [16]; 112% in [17].
